Where “and” joins values, the source holds several entries; their conditions need not be identical. Equal entries are not always repeated. The campaign covered roughly 5,500 compounds. About 2,000 (36%) were called active. Not shown: some 18% with an inconclusive outcome. Rule as the data show it: active = normalized growth mostly below about 0.91 (no sharp cut-off); inconclusive = no clear call, values can overlap the other calls; inactive = mostly above about 0.92. The list shows a part of the results.
Test: chemical genetic growth profiling, strain panel (AID 1159580);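 also: tested at 20 µM; growth read once vehicle control cultures reached saturation at 30 °C; 1 = growth at the plate median or of vehicle wells; lower values mean less growth of the strain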
Conditions: S. cerevisiae deletion strains, growth OD

Measured: normalized growth

NC(N)=NC(=O)c1nc(Cl)c(N)nc1N
inactive: locus YAL013W, strain DEP1, hits give low values 0.935 | locus YAL021C, strain ccr4, hits give low values 0.977 | locus YAL026C, strain drs2, hits give low values 1.01 | locus YAL030W, strain snc1, hits give low values 1.01 | locus YAL040C, strain CLN3, hits give low values 1 | locus YBL061C, strain skt5, hits give low values 1.04 | locus YBR009C, strain hhf1, hits give low values 1.01 | locus YBR021W, strain FUR4, hits give low values 0.86 | locus YBR023C, strain chs3, hits give low values 1.04 | locus YBR171W, strain sec66, hits give low values 1.02 | locus YBR229C, strain ROT2, hits give low values 1 | locus YBR231C, strain swc5, hits give low values 1.02 | locus YBR279W, strain paf1, hits give low values 1.01 | locus YCL011C, strain gbp2, hits give low values 0.998 | locus YCL016C, strain dcc1, hits give low values 0.997 | locus YCL029C, strain bik1, hits give low values 1.02 | locus YCL061C, strain MRC1 (second series), hits give low values 0.995 | locus YCL061C, strain MRC1, hits give low values 1.03 | locus YCL069W, strain vba3, hits give low values 1.02 | locus YCR088W, strain abp1, hits give low values 1.03 | locus YDL005C, strain med2, hits give low values 1.02 | locus YDL035C, strain GPR1, hits give low values 0.983 | locus YDL040C, strain nat1, hits give low values 1.02 | locus YDL074C, strain BRE1, hits give low values 0.975 | locus YDL101C, strain DUN1, hits give low values 1.03 | locus YDL185W, strain tfp1, hits give low values 1.03 | locus YDL192W, strain arf1, hits give low values 1.02 | locus YDR001C, strain nth1, hits give low values 1.04 | locus YDR069C, strain doa4, hits give low values 1.04 | locus YDR101C, strain arx1, hits give low values 1.01 | locus YDR137W, strain rgp1, hits give low values 1.02 | locus YDR159W, strain sac3, hits give low values 1 | locus YDR162C, strain NBP2, hits give low values 1.02 | locus YDR195W, strain ref2 1.04 | locus YDR297W, strain sur2, hits give low values 1.02 | locus YDR318W, strain mcm21, hits give low values 1.02 | locus YDR334W, strain swr1, hits give low values 1.01 | locus YDR335W, strain msn5, hits give low values 1.01 | locus YDR388W, hits give low values 1.01 | locus YDR392W, strain spt3, hits give low values 0.988 | locus YDR502C, strain sam2, hits give low values 1.02 | locus YEL003W, strain gim4, hits give low values 1.02 | locus YEL037C, strain rad23, hits give low values 1.02 | locus YEL061C, strain CIN8 (second series), hits give low values 1.03 | locus YEL061C, strain CIN8, hits give low values 1 | locus YER002W, strain NOP16, hits give low values 1 | locus YER015W, strain faa2, hits give low values 1.03 | locus YER016W, strain bim1, hits give low values 1.02 | locus YER110C, hits give low values 1.02 | locus YER111C, strain swi4, hits give low values 1.03 | locus YER155C, strain BEM2 (second series), hits give low values 1.05 | locus YER155C, strain BEM2, hits give low values 1.01 | locus YER167W, strain BCK2, hits give low values 1 | locus YFR010W, strain ubp6, hits give low values 1.01 | locus YGL078C, strain dbp3, hits give low values 1.01 | locus YGL086W, strain mad1, hits give low values 1.01 | locus YGL167C, strain pmr1, hits give low values 1.04 | locus YGL173C, strain kem1, hits give low values 1.04 | locus YGL227W, strain vid30, hits give low values 1.03 | locus YGL240W, strain doc1, hits give low values 1.05 | locus YGL248W, strain PDE1, hits give low values 1.01 | locus YGL253W, strain hxk2, hits give low values 1 | locus YGR135W, strain pre9, hits give low values 0.987 | locus YGR229C, strain SMI1, hits give low values 0.994 | locus YGR252W, strain gcn5, hits give low values 0.896 | locus YHR013C, strain ard1, hits give low values 0.998 | locus YHR027C, strain rpn1, hits give low values 1.02 | locus YHR030C, strain SLT2, hits give low values 1.01 and 1 | locus YHR079C, strain IRE1 (second series), hits give low values 1.01 | locus YHR079C, strain IRE1, hits give low values 1 | locus YHR094C, strain hxt1, hits give low values 1.01 | locus YHR129C, strain ARP1, hits give low values 1.02 | locus YHR142W, strain chs7, hits give low values 1.02 | locus YHR200W, strain rpn10, hits give low values 1.02 | locus YIL066C, strain RNR3, hits give low values 1.02 | locus YIL073C, strain SPO22, hits give low values 1 | locus YIL125W, strain kgd1, hits give low values 1.01 | locus YIR030C, strain dcg1, hits give low values 1.02 | locus YJL092W, strain hpr5, hits give low values 1.01 | locus YJL095W, strain BCK1 (second series), hits give low values 1.03 | locus YJL095W, strain BCK1, hits give low values 0.962 and 1.01 | locus YJL115W, strain asf1, hits give low values 1.02 | locus YJL129C, strain trk1, hits give low values 1.04 | locus YJL134W, strain LCB3, hits give low values 1 | locus YJL154C, strain vps35, hits give low values 1.01 | locus YJL164C, strain tpk1, hits give low values 0.995 | locus YJL166W, strain qcr8, hits give low values 1.04 | locus YJL168C, strain set2, hits give low values 1.02 | locus YJL187C, strain SWE1 (second series), hits give low values 1.01 | locus YJL187C, strain SWE1, hits give low values 1.02 | locus YJR043C, strain POL32, hits give low values 1.02 | locus YJR066W, strain TOR1, hits give low values 0.959 | locus YJR075W, strain HOC1, hits give low values 1.02
